# Several values for one entry are separate records, joined by “and”; a condition that tells them apart may be missing. Identical values can stand only once. About 83,000 compounds went through this panel and 20% of them were active in at least one assay; those are over-represented in the sample as a whole.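 Testing used 96-well plates and a 48-hour single-concentration exposure. Example: -40 means 40% of the starting cells died.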 Activity calls are given as the source filed them. Rule for the calls: active = growth percent below 10; inactive = the rest.
# Tests used:
# Experiment in all cases: NCI-60 one-dose screen, 48 h (100 = growth as untreated, 0 = no growth, -100 = all killed)
# [1] = system: EKVX NSCLC; details: 10 µM unless noted
# [2] = system: SN12C renal; details: 10 µM unless noted
# [3] = system: UO-31 renal; details: 10 µM unless noted
# [4] = system: TK-10 renal; details: 10 µM unless noted
# [5] = system: ACHN renal; details: 10 µM unless noted
# [6] = system: CAKI-1 renal; details: 10 µM unless noted
# [7] = system: A498 renal; details: 10 µM unless noted
# [8] = system: SR leukemia; details: 10 µM unless noted
# [9] = system: RPMI-8226 leukemia; details: 10 µM
# [10] = system: OVCAR-8 ovarian; details: 10 µM unless noted
# [11] = system: OVCAR-5 ovarian; details: 10 µM unless noted
# [12] = system: OVCAR-4 ovarian; details: 10 µM unless noted
# [13] = system: SK-OV-3 ovarian; details: 10 µM
# [14] = system: OVCAR-3 ovarian; details: 10 µM unless noted
# [15] = system: HS 578T breast; details: 10 µM unless noted
# [16] = system: NCI/ADR-RES ovarian; details: 10 µM unless noted
# [17] = system: CCRF-CEM leukemia; details: 10 µM unless noted
# [18] = system: MOLT-4 leukemia; details: 10 µM unless noted
# [19] = system: IGROV1 ovarian; details: 10 µM unless noted
smiles,measurement,setting,value
Oc1ccccc1/C=N/Nc1nc2ccccc2s1,growth,[1],61.9% (inactive)
same,growth,[2],48.8% (inactive)
same,growth,[3],19.7% (inactive)
same,growth,[4],95.1% (inactive)
same,growth,[5],43.1% (inactive)
same,growth,[6],7.12% (active)
same,growth,[7],78.3% (inactive)
same,growth,[8],43.7% (inactive)
same,growth,[9],35.8% (inactive)
same,growth,[10],57.3% (inactive)
same,growth,[11],91.8% (inactive)
same,growth,[12],19.9% (inactive)
same,growth,[13],57.5% (inactive)
same,growth,[14],13.8% (inactive)
same,growth,[15],65.2% (inactive)
same,growth,[16],51.6% (inactive)
CN1CCc2c(c3ccccc3c3ccccc23)C1,growth,[2],42.7% (inactive)
same,growth,[3],42.2% (inactive)
same,growth,[4],60.9% (inactive)
same,growth,[5],25.7% (inactive)
same,growth,[6],56.1% (inactive)
same,growth,[7],62.9% (inactive)
same,growth,[17],-38.4% (active)
same,growth,[18],6.11% (active)
same,growth,[8],20.5% (inactive)
same,growth,[9],50.8% (inactive)
same,growth,[10],37.3% (inactive)
same,growth,[11],60% (inactive)
same,growth,[12],82.1% (inactive)
same,growth,[13],63% (inactive)
same,growth,[19],61.4% (inactive)
same,growth,[14],63.7% (inactive)
same,growth,[15],82.4% (inactive)
same,growth,[16],45% (inactive)
Oc1cccc(Nc2nc(-c3ccccn3)cs2)c1,growth,[2],97.8% (inactive)
same,growth,[3],73.1% (inactive)
same,growth,[4],111% (inactive)
same,growth,[5],102% (inactive)
same,growth,[6],111% (inactive)
same,growth,[8],87.8% (inactive)
same,growth,[9],81.9% (inactive)
same,growth,[10],106% (inactive)
same,growth,[11],110% (inactive)
same,growth,[12],101% (inactive)
same,growth,[13],95.2% (inactive)
same,growth,[19],100% (inactive)
same,growth,[14],119% (inactive)
same,growth,[16],94.6% (inactive)
CC(=O)Nc1ccccc1-c1n[nH]c(=O)[nH]c1=O,growth,[2],104% (inactive)
same,growth,[5],95.3% (inactive)
same,growth,[6],83% (inactive)
same,growth,[7],87.8% (inactive)
same,growth,[17],105% (inactive)
same,growth,[18],109% (inactive)
same,growth,[8],107% (inactive)
same,growth,[9],103% (inactive)
same,growth,[11],96.4% (inactive)
same,growth,[13],99.1% (inactive)
same,growth,[19],104% (inactive)
same,growth,[14],113% (inactive)
same,growth,[15],77.9% (inactive)
same,growth,[16],102% (inactive)
CC(C)(C)c1cc(C2COC(=O)COCC(=O)OCCOCCOCCO2)cc(C(C)(C)C)c1O (stereo unspecified),growth,[4],-74.5% [100 µM] (active) and -100% [100 µM] (active)
CCOc1cc2c(cc1O)/C(=N\N)C[C@@H]1[C@@H]2CC[C@]2(C)[C@@H](O)CC[C@@H]12,growth,[4],36.7% [100 µM] (inactive) and -97% [100 µM] (active)
CC1OC(OC2C(O[C@H]3CC[C@@]4(C)C(=CC[C@H]5[C@@H]6C[C@@H]7O[C@]8(CC[C@H](C)CN8)[C@@H](C)[C@@H]7[C@@]6(C)CC[C@@H]54)C3)OC(CO)C(O)C2OC2OC(CO)C(O)C(O)C2O)C(O)C(O)C1O (stereo partly specified),growth,[4],95.2% [100 µM] (inactive) and -95% [100 µM] (active)
Cc1sccc1C(=S)Nc1ccc(Cl)c(/C=N/OC(C)(C)C)c1,growth,[4],-91.4% [100 µM] (active) and -90.7% [100 µM] (active)
CC(=O)O[C@@H]1C[C@@]2(C)[C@@H]3CC=C4[C@@H](C[C@H](O)C(=O)C4(C)C)[C@]3(C)C(=O)C[C@]2(C)[C@H]1[C@@](C)(O)C(=O)/C=C/C(C)(C)OC(C)=O,growth,[4],-62% [100 µM] (active) and -91% [100 µM] (active)
COc1cc2nc(SCc3cc(OC)c(OC)c(OC)c3)n(-c3ccccc3OC)c(=O)c2cc1OC,growth,[2],98% (inactive)
same,growth,[5],88.5% (inactive)
same,growth,[6],42.9% (inactive)
same,growth,[7],25.5% (inactive)
same,growth,[18],46.8% (inactive)
same,growth,[8],23.8% (inactive)
same,growth,[9],71.2% (inactive)
same,growth,[10],84.6% (inactive)
same,growth,[11],89% (inactive)
same,growth,[12],83.1% (inactive)
same,growth,[13],98.2% (inactive)
same,growth,[19],83.1% (inactive)
same,growth,[14],48.2% (inactive)
same,growth,[15],60.8% (inactive)
same,growth,[16],62.9% (inactive)
C=C1CC(O)C2C(=C)C(=O)OC2C2C(C)C(=O)CC12 (stereo unspecified),growth,[4],-95.6% [100 µM] (active) and -97% [100 µM] (active)
COc1ccc(CC2c3cc(OC)c(OC)c(OC)c3CC[N+]2(C)C)cc1Oc1ccc(CC2c3cc4c(c(OC)c3CCN2C)OCO4)cc1 (stereo unspecified),growth,[4],85.8% [100 µM] (inactive) and 47.5% [100 µM] (inactive)
CC1=CCC2C3(C)CCC2(C(C)C)C1C3 (stereo unspecified) (tested in a mixture with another compound),growth,[4],17.7% [100 µM] (inactive) and -89.5% [100 µM] (active)
C=CCCCCCCCCC(=O)[O-].C=CCCCCCCCCC(=O)[O-].[Zn+2],growth,[3],80.7% (inactive)
same,growth,[8],91.1% (inactive)
Cc1ccc(N=c2nc3sc4c(C)ccc(C)c4n3c(N)c2C#N)cc1,growth,[2],108% (inactive)
same,growth,[5],103% (inactive)
same,growth,[6],88.4% (inactive)
same,growth,[7],110% (inactive)
same,growth,[17],85% (inactive)
same,growth,[8],111% (inactive)
same,growth,[9],85.1% (inactive)
same,growth,[10],104% (inactive)
same,growth,[11],104% (inactive)
same,growth,[13],96.3% (inactive)
same,growth,[19],95.1% (inactive)
same,growth,[14],106% (inactive)
same,growth,[15],104% (inactive)
same,growth,[16],106% (inactive)
